Hit rate of the full screen: of about 5,500 compounds, about 2,000 (36%) were called active. About 18% were inconclusive and are not listed. No stated cut-off is given here; in the data, active means normalized growth mostly below about 0.91 (no sharp cut-off); inconclusive means no clear call, values can overlap the other calls; inactive means mostly above about 0.92. Some of the results follow.
Test: chemical genetic growth profiling, strain panel (AID 1159580);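 further: tested at 20 µM; growth read once vehicle control cultures reached saturation at 30 °C; 1 = growth at the plate median or of vehicle wells; lower values mean less growth of the strain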
Details: S. cerevisiae deletion strains, growth OD

Measured: normalized growth

Cc1cc(N)c2ccccc2[n+]1CCCCCCCCCCCCCC[n+]1c(C)cc(N)c2ccccc21
active: locus YAL013W, strain DEP1, hits give low values 0.365 | locus YAL040C, strain CLN3, hits give low values 0.0844 | locus YCL061C, strain MRC1 (second series), hits give low values 0.0514 | locus YDR150W, strain NUM1, hits give low values 0.0556 | locus YDR363W, strain ESC2, hits give low values 0.0835 | locus YER002W, strain NOP16, hits give low values 0.0687 | locus YNL175C, strain NOP13, hits give low values 0.0676 | locus YNL197C, strain WHI3, hits give low values 0.0663 | locus YNL224C, strain SQS1, hits give low values 0.068 | locus YOR083W, strain WHI5 (second series), hits give low values 0.0774

— PubChem BioAssay AID1159580 (chemical genetic matrix, 2015)
